PubChem BioAssay (NCI)
Compounds without any hit were thinned out: in the full panel of roughly 79,000, 15% have a hit. Rule as the data show it: active = growth inhibition above about 70%; inactive = the rest.

Key:
[1] = NCI Yeast Anticancer Drug Screen. Data for the rad50 strain (AID 155);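 also: 0% = growth of vehicle-only cultures of the same strain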; settings: S. cerevisiae rad50 strain growth inhibition; at 50.0 µM; hits give high values
Method in brief: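 Vehicle-treated cultures provide the reference for the growth inhibition reported for compound-exposed, repair-deficient yeast.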

[2] = NCI Yeast Anticancer Drug Screen. Data for the mec2-1 strain (AID 157); settings: S. cerevisiae mec2-1 strain, at 50.0 µM, hits give high values
Method in brief: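 Using mec2-1 yeast: add compound, measure growth, express inhibition versus vehicle-treated cultures.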

[3] = NCI Yeast Anticancer Drug Screen. Data for the sgs1 mgt1 strain (AID 161);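 also: 0% = growth of cultures given vehicle only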; settings: S. cerevisiae sgs1 mgt1 strain, at 50.0 µM, hits give high values
Method in brief: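 Percent growth inhibition was derived by comparing compound-exposed mutant yeast with vehicle-exposed cultures. The strain carries alterations in DNA damage repair.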

[4] = NCI Yeast Anticancer Drug Screen. Data for the cln2 rad14 strain (AID 165);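 also: 0% = growth equal to vehicle treated cultures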; settings: S. cerevisiae cln2 rad14 strain, at 50.0 µM, hits give high values
Method in brief: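 Yeast strain cln2 rad14, bearing defects in cell cycle control and DNA repair, serves as the test system; values reflect growth inhibition compared with vehicle.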

[5] = NCI Yeast Anticancer Drug Screen. Data for the bub3 strain (AID 167); settings: S. cerevisiae bub3 mutant strain, at 50.0 µM, hits give high values
Method in brief: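 Mutant yeast screening strain plus compound; vehicle-treated cultures serve as the 0% inhibition reference.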

[6] = NCI Yeast Anticancer Drug Screen. Data for the mlh1 rad18 strain (AID 175); settings: S. cerevisiae mlh1 rad18 strain growth inhibition; at 50.0 µM; hits give high values
Method in brief: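 Steps: expose repair-defective yeast to compound; measure growth; express inhibition against vehicle-treated controls.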

Measured: growth inhibition

O=C1N(Cl)C2C(N1Cl)N(Cl)C(=O)N2Cl (configuration not stated)
inactive: [1] 5.35% | [2] -9.55% | [3] -18.4% | [4] -2.9% | [5] 2.95% | [6] -12.6%

COc1ccc(/C=N/NC(=O)c2ccc(N)cc2)c(OC)c1
inactive: [1] 5.7% | [2] 9.4% | [3] 10% | [4] -0.9% | [5] 14.2% | [6] 13%

CCOC1CCCCO1 (configuration not stated)
inactive: [1] -24.5% | [2] -4.1% | [3] -13.4% | [4] 9.4% | [5] -13.8% | [6] -8.1%

O=S(=O)(O)C(Cc1nc2ccccc2[nH]1)S(=O)(=O)OCCC1S(=O)(=O)OCCOS1(=O)=O (configuration not stated)
inactive: [1] 0% | [2] -0.4% | [3] 29.5% | [4] -18.9% | [5] 13.1% | [6] -24.9%

CCOC(OCC)C(N)=O
inactive: [1] 2.75% | [2] -12.1% | [3] -1.6% | [4] 11.3% | [5] -6.3% | [6] 2.65%

CCOC(=O)c1c(-c2ccccc2)c(C)cn1C
inactive: [1] -16.1% | [2] -26% | [3] -24.9% | [4] 11% | [5] -7.75% | [6] 1%

C=CCCCCCCCCC(=O)NCc1nc2ccccc2[nH]1
inactive: [1] 20.6% | [2] 21.6% | [3] 25.9% | [4] 1.15% | [5] 5.9% | [6] 69.1%

CC(=O)Nc1ccc(S(=O)(=O)SC(F)(F)F)cc1
inactive: [1] 0.8% | [2] 7.25% | [3] 17.4% | [4] 24.7% | [5] 8.85% | [6] 13.7%

CS(C)(=O)=Nc1ccc(F)cc1
inactive: [1] 8.9% | [2] -7.6% | [3] -2.3% | [4] -21.7% | [5] -13.1% | [6] 3.25%

O=C(O)CCCc1ccc2c(c1)oc1ccccc12
inactive: [1] -18.6% | [2] -6.3% | [3] 1.5% | [4] -18.6% | [5] 13.6% | [6] 20.9%

COC(=O)C1=C(c2ccccc2)c2ccc3ccccc3c2C1c1ccccc1 (configuration not stated)
inactive: [1] 40.1% | [2] -8.25% | [3] 22.9% | [4] 12.4% | [5] 6.15% | [6] 25.2%

CCC(C)Nc1ccc(NS(=O)(=O)CCl)cc1 (configuration not stated)
inactive: [1] 54% | [2] 6.3% | [3] 13.3% | [4] 4.25% | [5] 6.6% | [6] 8.9%

O=C(O)C(CCc1cccc(Cl)c1)C(=O)O
inactive: [1] 8.1% | [2] -13.8% | [3] -0.85% | [4] 2.15% | [5] 4.35% | [6] -11.6%

O=C(O)C(CS(=O)(=O)O)S(=O)(=O)O (configuration not stated)
inactive: [1] -10.3% | [2] -18.2% | [3] -1.9% | [4] -7.15% | [5] 3.15% | [6] -10.5%

O=C1C=C(Nc2ccccc2C(=O)CC(=O)C(=O)Nc2cccc([N+](=O)[O-])c2)c2ccccc2C1=O
inactive: [1] -15.2% | [2] 12.3% | [3] -7.2% | [4] 12.3% | [5] -15.5% | [6] -7.1%

C1=Cc2c3c(c4c(c2C1)C=CC4)C=CC3
inactive: [1] -1.95% | [2] -8.1% | [3] -1.2% | [4] -2.3% | [5] -1.15% | [6] 6.3%

CCN(CC)CCCCCOC(=O)c1ccccc1
inactive: [1] 23.2% | [2] 28.2% | [3] 48.5% | [4] 40% | [5] 43.4% | [6] 18.6%

C=CCn1c(=O)n(CC=C)c(=O)n(CC=C)c1=O
inactive: [1] 7.4% | [2] 14.3% | [3] -5.35% | [4] -26.6% | [5] -10.3% | [6] -10.8%

COCCCN1COCC(COc2ccc(Cl)cc2)OC1 (configuration not stated)
inactive: [1] -17.9% | [2] -35% | [3] -32.2% | [4] -23.2% | [5] -36.6% | [6] -27.9%

CC(Oc1ccccc1-c1ccccc1)C(=O)N(C)C (configuration not stated)
inactive: [1] -15.2% | [2] -0.2% | [3] 1.45% | [4] 0.75% | [5] -20.6% | [6] -45.6%

O=C1Nc2ccccc2/C1=N/N1C(=O)CSC1=S
inactive: [1] 28.6% | [2] 15% | [3] 32.5% | [4] 7.2% | [5] 15.6% | [6] 29.1%

COc1cccc(C2c3cc4c(cc3OC(N3CCCCC3)C2C)OCO4)c1O (configuration not stated)
inactive: [1] -22.5% | [2] -31.1% | [3] 0.15% | [4] 18.9% | [5] -2.5% | [6] 0.1%

NC(=S)c1ccc[n+](Cc2c(Cl)cccc2Cl)c1
inactive: [1] 11.9% | [2] 3.6% | [3] -0.8% | [4] -13.3% | [5] -0.15% | [6] -4.4%

Nc1ccc2[nH]cc(CCC(=O)O)c2c1
inactive: [1] -11.8% | [2] -6.95% | [3] -4.45% | [4] -11.6% | [5] -60.6% | [6] 18.5%

O=c1c2ccccc2on1CN1CCN(Cn2oc3ccccc3c2=O)CC1
inactive: [1] 3.6% | [2] -11.1% | [3] -8% | [4] -12.9% | [5] -12.1% | [6] 5.05%

O=C(/C=C/c1c[nH]c2ccccc12)c1ccccc1[N+](=O)[O-]
inactive: [1] 5.45% | [2] 9.75% | [3] 7.55% | [4] -7.7% | [5] 7.6% | [6] -7%

CCN(CC)CCN(CC)CCN(CC)CC
inactive: [1] 6.7% | [2] 5.65% | [3] -1.75% | [4] 3.85% | [5] 4.1% | [6] -0.7%

COc1ccc(N=Cc2c(O)ccc3ccccc23)cc1
inactive: [1] 12% | [2] 48% | [3] 43.1% | [4] 0.95% | [5] 32% | [6] 63%

Cn1cccc1/C=N/N=C(/N)NO
inactive: [1] 22.9% | [2] -9.85% | [3] -13.7% | [4] -4.5% | [5] -18.5% | [6] -0.4%

CCOC(=O)CC(=O)c1ccccc1SC
inactive: [1] 13.2% | [2] -1.55% | [3] -6.1% | [4] 4.4% | [5] -1.45% | [6] 17.4%

O=C(OC1CCCC1)C1(O)CCCCC1
inactive: [1] 18.2% | [2] 12.7% | [3] 3.8% | [4] 10.5% | [5] -2.15% | [6] -16.2%

COc1ccc(S(=O)(=O)N/N=C/c2cccc([N+](=O)[O-])c2O)cc1
inactive: [1] 9.3% | [2] -3.7% | [3] 19.7% | [4] 2% | [5] 12% | [6] 32.6%

O=C(NC(=S)Nc1ccc(Cl)c(Cl)c1)c1cccc([N+](=O)[O-])c1
inactive: [1] -6.45% | [2] 3.35% | [3] 10.9% | [4] 0.65% | [5] -3.2% | [6] 5.7%

CCc1cccc(C(C)C)c1NC(=O)C(=O)C(C(=O)C(=O)OC)c1nc2ccccc2[nH]c1=O (configuration not stated)
inactive: [1] 5.95% | [2] -29.1% | [3] 8.85% | [4] 20.2% | [5] -9.5% | [6] 2.9%

C[Si](C)(C)C#C[I+]c1ccccc1
inactive: [1] -27.6% | [2] -24.4% | [3] 12.7% | [4] 5.65% | [5] 8.95% | [6] -8.85%

CC(=O)c1ccc[cH-]1.[Fe+2].c1cc[cH-]c1
inactive: [1] 13.5% | [2] 9.75% | [3] 12.9% | [4] 4.25% | [5] 23.2% | [6] 11.3%

CN1c2ccccc2Nc2cc(C#N)ccc21
inactive: [1] -0.7% | [2] -8.3% | [3] 14.8% | [4] -30.4% | [5] 19.2% | [6] 5.7%

CC1=NN(c2ccccc2)C(=O)/C1=C\c1ccccc1
inactive: [1] 15.6% | [2] 16.9% | [3] 24.7% | [4] 10.1% | [5] 33.5% | [6] 21.6%

CO[C@H](C)[C@@](O)(C(=O)OCC1=CCN2CCC[C@@H]12)C(C)C
inactive: [1] -2.3% | [2] -9.4% | [3] 32.4% | [4] 8.65% | [5] 4.5% | [6] 16.3%

COc1cc(NCCCCCN2C(=O)c3ccccc3C2=O)c2ncccc2c1
inactive: [1] 13.9% | [2] 13.2% | [3] 17.4% | [4] 11% | [5] 10.7% | [6] 0.1%

CC(C)c1nnc(NC(=O)CSC(=S)N2CCOCC2)s1
inactive: [1] -23.9% | [2] -18.1% | [3] -5.95% | [4] -51.9% | [5] -16.6% | [6] -2.25%

Cc1cccc(C)c1NC(=O)N1CCN(C)CC1
inactive: [1] 1.9% | [2] 14.3% | [3] -3.3% | [4] -75.8% | [5] -9.45% | [6] -18.6%
